Measurements: PubChem BioAssay (NCATS)
Inconclusive results are not listed. The source made the active and inactive calls. Unless noted, the call rests on the fitted dose curve; in most records, active means well fitted curve in either direction with a large enough effect (not every such curve was filed as active); inconclusive means small, poorly fitted or top-dose-only effect, or another doubt; inactive means flat fitted curve, though single readings scatter.

Experiments:
[1] = tested on: HIV-1 nucleocapsid protein NCp7 (binding to TG oligonucleotide); test: HIV Nucleocapsid (AID 346; call rule not given here;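 further: potency means the concentration at half of the fitted maximal effect; potency is for inhibitors that block NC binding and lower polarization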); conditions: HIV-1 NC / fluorescein-TGTGTGTG probe, fluorescence polarization
In short: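 NCp7 100 nM + fluorescein TG4xF 10 nM; Hepes pH 7.5/250mM NaCl/1uM ZnCl2/0.004% PEG 20000; 1 hr RT; FP, 45 s exposure; oligo-only wells as negative control.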

[2] = biological target: Lysosomal acid glucosylceramidase (Homo sapiens) (UniProt P04062); test: Glucocerebrosidase-p2 (AID 348; in the data active means potency below about 10 µM; further: potency means the concentration at half of the fitted maximal effect); conditions: purified GBA, blue fluorogenic substrate, 40 min
Chain of Lysosomal acid glucosylceramidase (Homo sapiens) (P04062 whole entry, looked up): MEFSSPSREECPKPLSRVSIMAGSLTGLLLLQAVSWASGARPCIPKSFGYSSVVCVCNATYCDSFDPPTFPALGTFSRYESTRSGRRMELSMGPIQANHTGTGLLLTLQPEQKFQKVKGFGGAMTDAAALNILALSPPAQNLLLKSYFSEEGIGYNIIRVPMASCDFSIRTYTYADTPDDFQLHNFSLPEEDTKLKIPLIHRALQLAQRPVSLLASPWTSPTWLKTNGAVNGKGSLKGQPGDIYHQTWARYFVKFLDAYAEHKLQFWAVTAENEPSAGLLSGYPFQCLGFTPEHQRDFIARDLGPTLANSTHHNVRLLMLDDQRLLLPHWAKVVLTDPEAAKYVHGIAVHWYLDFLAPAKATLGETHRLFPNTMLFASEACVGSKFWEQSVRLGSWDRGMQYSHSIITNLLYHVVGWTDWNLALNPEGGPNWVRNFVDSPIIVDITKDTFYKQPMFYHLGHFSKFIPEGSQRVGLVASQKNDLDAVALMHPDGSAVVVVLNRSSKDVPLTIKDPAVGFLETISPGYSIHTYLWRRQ
In short: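 Compounds titrated from 0.6 nM upwards against 0.2 nM enzyme in pH 5.9 citric acid/KH2PO4, taurocholate, tween-20; blue fluorogenic substrate 80 uM, 40 min room temperature, stopped and read Ex 365/Em 440 for AC50.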

[3] = AP1 Signaling Pathway (AID 357); conditions: ME-180 AP-1-bla reporter, EGF-induced, beta-lactamase ratio, 5 h; series mostly up to 17.2 µM; further: on the % scale 0 is the no-effect control and ±100 the full control effect
In short: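 ME-180 cells with beta-lactamase reporter under AP-1 response element, stimulated with EC50 EGF; compounds tested in titration series, 5 h at 37 °C. CCF4 substrate added 2.5 h at room temperature; 460/530 nm emission ratio gave %activity and AC50.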

[4] = biological target: Cytochrome P450 1A2 (Homo sapiens) (UniProt P05177); test: p450-cyp1a2 (AID 410; calls by dose curve; further: potency means the concentration at half of the fitted maximal effect;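 on activity change, negative = inhibition: -100% = full effect of reference inhibitor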); conditions: recombinant CYP1A2, luciferin-ME demethylation, luminescence; series mostly up to 25.6 µM
Chain of Cytochrome P450 1A2 (Homo sapiens) (P05177 whole entry, looked up): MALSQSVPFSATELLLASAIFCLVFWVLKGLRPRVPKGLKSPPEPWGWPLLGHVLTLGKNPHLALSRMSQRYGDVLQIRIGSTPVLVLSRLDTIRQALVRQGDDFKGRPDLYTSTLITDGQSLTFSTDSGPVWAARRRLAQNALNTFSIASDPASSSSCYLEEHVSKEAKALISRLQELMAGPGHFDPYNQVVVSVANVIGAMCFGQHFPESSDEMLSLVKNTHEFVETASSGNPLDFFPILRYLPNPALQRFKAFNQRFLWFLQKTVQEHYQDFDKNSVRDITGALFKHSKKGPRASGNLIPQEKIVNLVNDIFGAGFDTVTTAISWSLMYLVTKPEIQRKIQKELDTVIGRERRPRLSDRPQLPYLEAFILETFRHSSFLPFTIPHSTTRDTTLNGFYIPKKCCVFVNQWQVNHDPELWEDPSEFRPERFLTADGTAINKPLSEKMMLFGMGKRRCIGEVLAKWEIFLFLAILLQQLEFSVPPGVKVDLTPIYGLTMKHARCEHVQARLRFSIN
In short: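 20nM CYP1A2 with 100uM Luciferin-ME (at Km) in 100mM KPO4; compound preincubated 10 min, NADPH regeneration added, 60 min at room temperature. Luciferin quantified by luminescence after detection reagent; normalized to 57 uM furafylline.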

[5] = NFAT Signaling Pathway (AID 444); conditions: Jurkat NFAT-bla M1, carbachol, beta-lactamase ratio, 5 h; at 7.69 µM (top of the series);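 further: carbachol stimulus at about its EC50 of 1 µM final; on the % scale 0 is the no-effect control and ±100 the full control effect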
In short: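 Jurkat cells with NFAT-driven β-lactamase reporter and co-expressed M1 receptor, stimulated with carbachol (final 1 uM, ~EC50), compound titration, 5 h at 37 °C. CCF4 loaded 1 h at RT; 460/530 nm ratio gave %activity and AC50.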

[6] = Stat Signaling Pathway (AID 446); conditions: ME-180 SIE beta-lactamase reporter, IL-6 stimulated, 5 h; series mostly up to 17.2 µM;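 further: ME-180 cervical cancer cells given 40 pM IL-6 alongside compound; SIE-controlled beta-lactamase reporter measured as 460/530 nm FRET emission ratio; on the % scale 0 is the no-effect control and ±100 the full control effect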
In short: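 Reporter line: ME-180 cervical carcinoma, SIE-beta-lactamase. Treatment: compound with 40 pM IL-6, 5 hrs, 37 C, in low-serum OPTI-MEM with 10 mM HEPES pH 7.3. Detection: 460/530 nm fluorescence.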

[7] = biological target: Glucocorticoid receptor (Homo sapiens) (UniProt P04150); test: GR-EFC Redistribution (AID 451; calls by dose curve; further: potency means the concentration at half of the fitted maximal effect); conditions: CHO-K1 GR-EFC translocation, beta-gal luminescence, 2 h
Chain of Glucocorticoid receptor (Homo sapiens) (P04150 whole entry, looked up, the tested form may be a part): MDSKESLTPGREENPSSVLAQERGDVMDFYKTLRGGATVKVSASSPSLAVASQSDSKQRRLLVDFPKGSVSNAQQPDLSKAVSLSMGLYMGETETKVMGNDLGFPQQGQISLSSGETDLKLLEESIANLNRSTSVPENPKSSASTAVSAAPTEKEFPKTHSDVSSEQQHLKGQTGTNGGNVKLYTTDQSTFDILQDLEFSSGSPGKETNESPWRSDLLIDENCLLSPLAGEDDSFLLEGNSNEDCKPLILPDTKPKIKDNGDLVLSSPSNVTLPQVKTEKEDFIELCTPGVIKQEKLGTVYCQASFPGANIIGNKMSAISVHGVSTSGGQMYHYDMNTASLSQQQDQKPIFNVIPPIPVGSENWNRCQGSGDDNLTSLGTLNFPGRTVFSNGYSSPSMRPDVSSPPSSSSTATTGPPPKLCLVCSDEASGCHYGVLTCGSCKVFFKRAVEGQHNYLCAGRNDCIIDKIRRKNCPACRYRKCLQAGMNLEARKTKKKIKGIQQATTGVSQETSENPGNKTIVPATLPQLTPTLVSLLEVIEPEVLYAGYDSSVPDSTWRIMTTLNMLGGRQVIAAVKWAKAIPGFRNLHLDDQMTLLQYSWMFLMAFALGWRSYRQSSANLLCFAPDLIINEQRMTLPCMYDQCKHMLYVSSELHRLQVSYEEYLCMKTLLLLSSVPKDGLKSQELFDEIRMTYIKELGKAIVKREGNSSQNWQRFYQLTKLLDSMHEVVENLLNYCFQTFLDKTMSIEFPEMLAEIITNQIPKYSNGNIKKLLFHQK
In short: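 CHO-K1 cells expressing nuclear EA and GR-ED fragments of b-gal; compounds titrated up to 46 uM final, 2 h at 37 C. GR nuclear translocation read as complemented b-gal luminescence after 1 h RT detection.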

[8] = biological target: Mitogen-activated protein kinase 10 (Mus musculus) (UniProt Q61831); test: JNK3 AlphaScreen Assay (AID 530); conditions: JNK3 lysate, c-Jun phosphorylation; series mostly up to 57.1 µM;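 further: kinase came from lysate of stimulated human HepG2 cells; signal reports phosphorylation of biotinylated GST-cJun 1-79 at Ser73 with 10 µM ATP; on the % scale 0 is the no-effect control and ±100 the full control effect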
In short: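 Pre-activated (IL-1β/TNFα) JNK3 in HepG2 lysates phosphorylates biotin-GST-cJun(1-79), 10 uM ATP; anti-phospho-cJun(Ser73) AlphaScreen read at room temperature, pH 7.6 Tris buffer. Compounds pre-incubated 15 min as titrations.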

[9] = biological target: 3',5'-cyclic-AMP phosphodiesterase 4B (Homo sapiens) (UniProt Q07343); test: qHTS Assay for Inhibitors of PDE-IV (AID 607; active means well fitted activation curve with a large enough effect in the main read-out, with a control signal flat, not every such curve was filed as active; further: % of control where 0% means no effect); conditions: HEK293 ACTOne CNG channel cells, membrane potential fluorescence; series mostly up to 22.9 µM
Chain of 3',5'-cyclic-AMP phosphodiesterase 4B (Homo sapiens) (Q07343 whole entry, looked up): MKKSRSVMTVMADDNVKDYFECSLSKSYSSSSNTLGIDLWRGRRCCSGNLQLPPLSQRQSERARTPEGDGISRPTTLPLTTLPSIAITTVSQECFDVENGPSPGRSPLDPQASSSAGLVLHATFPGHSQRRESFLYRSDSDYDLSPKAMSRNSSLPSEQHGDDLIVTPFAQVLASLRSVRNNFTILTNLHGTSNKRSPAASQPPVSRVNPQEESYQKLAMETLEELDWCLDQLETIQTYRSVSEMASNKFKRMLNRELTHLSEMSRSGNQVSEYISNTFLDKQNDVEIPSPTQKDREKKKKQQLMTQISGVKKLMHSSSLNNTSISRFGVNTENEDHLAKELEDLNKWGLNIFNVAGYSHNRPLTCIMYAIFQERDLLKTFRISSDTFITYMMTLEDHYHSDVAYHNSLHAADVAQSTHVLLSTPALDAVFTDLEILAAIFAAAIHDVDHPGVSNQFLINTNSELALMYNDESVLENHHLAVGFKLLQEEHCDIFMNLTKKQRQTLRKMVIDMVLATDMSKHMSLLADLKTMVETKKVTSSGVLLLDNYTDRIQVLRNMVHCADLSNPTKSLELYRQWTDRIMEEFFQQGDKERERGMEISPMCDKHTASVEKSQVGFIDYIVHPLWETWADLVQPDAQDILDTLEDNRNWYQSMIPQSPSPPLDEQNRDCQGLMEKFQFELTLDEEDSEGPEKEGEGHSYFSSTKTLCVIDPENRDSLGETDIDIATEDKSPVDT
In short: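 Cell-based read-out of cAMP via a modified cyclic nucleotide-gated channel and membrane potential dye (535/590 nm) in HEK293 cells expressing PDE4 endogenously. Compounds tested up to 22.9 uM final; 100 uM RO 20-1724 reference.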

[10] = qHTS Assay for Lipid Storage Modulators (AID 1519; calls by dose curve); conditions: Drosophila S3 cells, BODIPY lipid droplet/cell ratio, laser cytometry, cells loaded with oleic acid
In short: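 Cells seeded at 5,000 per well were treated with compounds over a concentration series and loaded with oleic acid (400 uM, as added). Lipid droplet fluorescence (488 nm excitation, 500-530 nm channel) was read by laser-scanning cytometry and normalized to 20 uM Triacsin C.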

[11] = Primary qHTS for small molecule stabilizers of the endoplasmic reticulum resident proteome: Secreted ER Calcium Modulated Protein (SERCaMP) assay (AID 1508630; active means well fitted curve in the direction sought with a large enough effect; an effect the other way counts as inactive or inconclusive; further: on the % scale 0 is the no-effect control and ±100 the full control effect); conditions: SH-SY5Y GLuc-SERCaMP (Gaussia luciferase released on ER calcium loss) secretion, thapsigargin, luminescence; series mostly up to 38.4 µM
In short: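 GLuc-SERCaMP-expressing SH-SY5Y cells, pretreated 16 h with compound, are challenged with thapsigargin to empty ER calcium stores; after 4 h, coelenterazine is added directly to the medium and luminescence is imaged.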

[12] = biological target: Cytochrome P450 3A4 (Homo sapiens) (UniProt P08684); test: qHTS Assay for Activators of Cytochrome P450 3A4 (AID 885; active means well fitted curve in the direction sought with a large enough effect; an effect the other way counts as inactive or inconclusive; further: nearly all actives have a fitted effect of over 65% in size; further: potency means the concentration at half of the fitted maximal effect); conditions: recombinant CYP3A4, Luciferin-PPXE luminescence, 60 min; series mostly up to 57.1 µM
Chain of Cytochrome P450 3A4 (Homo sapiens) (P08684 whole entry, looked up): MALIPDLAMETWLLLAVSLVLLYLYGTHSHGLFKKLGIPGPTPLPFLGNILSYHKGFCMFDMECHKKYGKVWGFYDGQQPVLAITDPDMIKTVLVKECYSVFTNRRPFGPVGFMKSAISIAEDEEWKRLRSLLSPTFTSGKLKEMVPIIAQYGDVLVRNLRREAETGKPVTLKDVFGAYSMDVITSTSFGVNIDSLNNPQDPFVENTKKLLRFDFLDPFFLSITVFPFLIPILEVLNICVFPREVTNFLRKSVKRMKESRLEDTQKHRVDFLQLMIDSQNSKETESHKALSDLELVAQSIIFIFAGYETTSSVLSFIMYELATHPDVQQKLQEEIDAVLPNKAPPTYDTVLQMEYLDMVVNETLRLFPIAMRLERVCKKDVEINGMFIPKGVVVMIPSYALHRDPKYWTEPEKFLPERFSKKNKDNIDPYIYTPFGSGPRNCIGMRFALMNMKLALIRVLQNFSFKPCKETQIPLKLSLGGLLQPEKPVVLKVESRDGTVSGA
In short: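 Signal was normalized against complete inhibition by 57 uM ketoconazole. The reaction used 20nM CYP3A4 with 25uM Luciferin-PPXE, 10-min compound preincubation and a 60-min NADPH-supported step at RT.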

[13] = biological target: Cytochrome P450 3A4 (Homo sapiens) (UniProt P08684); test: qHTS Assay for Inhibitors and Substrates of Cytochrome P450 3A4 (AID 884; active means well fitted curve in the direction sought with a large enough effect; an effect the other way counts as inactive or inconclusive; further: nearly all actives have a fitted effect of over 50% in size; further: potency means the concentration at half of the fitted maximal effect); conditions: recombinant CYP3A4, Luciferin-PPXE luminescence; series mostly up to 57.1 µM
In short: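 20 nM human CYP3A4 with 25 uM Luciferin-PPXE (at KM) in 200 mM KPO4, preincubated 10 min with compound; NADPH regeneration started a 60 min RT reaction. Luciferin detected by luminescence, normalized to 57 uM ketoconazole as full inhibition.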

[14] = Confirmation and Secondary Assay for Modulators of Hemoglobin Beta Chain Splicing at IVS2 654 locus (AID 910; active means well fitted curve in the direction sought with a large enough effect; an effect the other way counts as inactive or inconclusive;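 further: HeLa cells stably carrying EGFP split by mutant beta-globin IVS2-654 intron; % of control where 0% means no effect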); conditions: HeLa EGFP-654 splicing reporter, GFP fluorescence, 48 h; series mostly up to 46.1 µM
In short: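 HeLa cells stably expressing EGFP interrupted by β-globin IVS2-654 intron, seeded overnight in Opti-MEM/2% FCS, then treated 2 days at 37 °C. Restored splicing read as total peak GFP intensity per well by laser scanning cytometry (488 nm excitation, 500–520 nm emission); 500 nM antisense PNA as control.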

[15] = Confirmation and Secondary Assay for Modulators of Hemoglobin Beta Chain Splicing at IVS2 705 locus (AID 930; active means well fitted curve in the direction sought with a large enough effect; an effect the other way counts as inactive or inconclusive;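 further: HeLa cells stably expressing the EGFP-705 splicing reporter; GFP fluorescence per well restored by corrected splicing of the IVS2-705 intron in EGFP; % of control where 0% means no effect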); conditions: HeLa EGFP-705 splicing reporter, GFP fluorescence, 48 h; series mostly up to 46.1 µM
In short: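 Per-well GFP, captured at 1 x 8 µm resolution with 488 nm excitation, served as the read-out for HeLa EGFP-705 cells incubated 2 days with test compound versus DMSO.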

[16] = measured here: cell count channel max response
[17] = measured here: lipid channel max response

c1csc(CN2CC3(CCNCC3)C2)n1
inactive: Potency [1] > 20 µM | Potency [2] > 11.4 µM | outcome [3] | Potency [4] | activity change, negative = inhibition [5] 5.76% | outcome [6] | Potency [7] > 46 µM | outcome [8] | Potency [9] | activity change, negative = inhibition ([10]; at 57.5 µM (top of the series)) 9.28% | outcome [11]
24.8%: max response [10, 17]
10.7%: max response [10, 16]

c1csc(CN2CCC3(CCNCC3)CC2)n1
11.7%: max response [10, 16]
inactive: Potency [1] > 20 µM | Potency [2] > 11.4 µM | outcome [3] | Potency [4] | activity change, negative = inhibition [5] -5.8% | outcome [6] | Potency [7] > 46 µM | outcome [8] | Potency [9] | activity change, negative = inhibition ([10]; at 57.5 µM (top of the series)) -2.74% | outcome [11]
11%: max response [10, 17]

CN1CC[C@@]2(CCCN(C(=O)c3csnn3)C2)C1
-16.8%: max response [10, 17]
-13.7%: max response [10, 16]
inactive: Potency [2] > 11.4 µM | outcome [3] | Potency [4] | activity change, negative = inhibition [5] -23.3% | outcome [6] | Potency [7] > 46 µM | Potency [9] | activity change, negative = inhibition ([10]; at 57.5 µM (top of the series)) -3.58% | outcome [11]

c1ccc(N2CC3(CCNCC3)C2)nc1
12.4%: max response [10, 16]
14.7%: max response [10, 17]
inactive: Potency [2] > 11.4 µM | outcome [3] | outcome [6] | Potency [7] > 46 µM | outcome [8] | Potency [9] | activity change, negative = inhibition ([10]; at 57.5 µM (top of the series)) -0.659% | outcome [11]

O=C(Nc1cccc(F)c1)N1CC2(CCN(C(=O)Oc3ccccc3)CC2)C1
-1.47%: max response [10, 17]
active: Potency [4] 12.6 µM | Potency [12] 12.6 µM
inactive: Potency [1] > 20 µM | Potency [2] > 11.4 µM | outcome [3] | activity change, negative = inhibition [5] 16.5% | outcome [6] | Potency [7] > 46 µM | outcome [8] | Potency [9] | activity change, negative = inhibition ([10]; at 57.5 µM (top of the series)) 5.68% | outcome [11]
-9.16%: max response [10, 16]

N#Cc1ccc(CN2CCCC3(CCN(C(=O)Oc4ccccc4)CC3)C2)cc1
16.3%: max response [10, 17]
11.6%: max response [10, 16]
inactive: Potency [2] > 11.4 µM | outcome [3] | Potency [4] | outcome [6] | Potency [7] > 46 µM | outcome [8] | Potency [9] | Potency [12] | activity change, negative = inhibition ([10]; at 57.5 µM (top of the series)) 1.3% | outcome [11]

O=C(O)[C@@H]1Cc2[nH]cnc2C(c2cccnc2)N1 (some centres undefined)
inactive: outcome [11]

CN1CCC2(CC1)CCN(C(=O)Oc1ccccc1)CC2
inactive: Potency [2] > 11.4 µM | outcome [3] | Potency [4] | outcome [6] | Potency [7] > 46 µM | outcome [8] | Potency [9] | activity change, negative = inhibition ([10]; at 57.5 µM (top of the series)) 2.73% | outcome [11]
7.31%: max response [10, 17]
2.61%: max response [10, 16]

c1cnc(N2CCCC3(CCNCC3)C2)nc1
19.3%: max response [10, 17]
9.32%: max response [10, 16]
inactive: Potency [2] > 11.4 µM | outcome [3] | activity change, negative = inhibition [5] -26.8% | outcome [6] | Potency [7] > 46 µM | outcome [8] | Potency [9] | activity change, negative = inhibition ([10]; at 57.5 µM (top of the series)) 7.13% | outcome [11]

COCC(=O)N1CCC2(CCCN(Cc3ccncc3)C2)CC1
12.2%: max response [10, 16]
inactive: Potency [1] > 20 µM | Potency [2] > 11.4 µM | outcome [3] | Potency [4] | outcome [6] | Potency [7] > 46 µM | outcome [8] | Potency [9] | Potency [12] | activity change, negative = inhibition ([10]; at 57.5 µM (top of the series)) 5.89% | outcome [11]
21.3%: max response [10, 17]

CS(=O)(=O)N1CCC2(CCCN(Cc3ccncc3)C2)CC1
15.9%: max response [10, 16]
inactive: Potency [1] > 20 µM | Potency [2] > 11.4 µM | outcome [3] | activity change, negative = inhibition [5] -20.7% | outcome [6] | Potency [7] > 46 µM | outcome [8] | Potency [9] | activity change, negative = inhibition ([10]; at 57.5 µM (top of the series)) 6.09% | outcome [11]
25.1%: max response [10, 17]

c1cnc(N2CC3(CCNCC3)C2)nc1
15.7%: max response [10, 17]
inactive: Potency [2] > 11.4 µM | outcome [3] | activity change, negative = inhibition [5] -1.58% | outcome [6] | Potency [7] > 46 µM | outcome [8] | Potency [9] | activity change, negative = inhibition ([10]; at 57.5 µM (top of the series)) 1.55% | outcome [11]
11.6%: max response [10, 16]

CN1CC[C@@]2(CCCN(C(=O)c3ccncc3)C2)C1
8.97%: max response [10, 17]
inactive: Potency [1] > 20 µM | Potency [2] > 11.4 µM | outcome [3] | Potency [4] | outcome [6] | Potency [7] > 46 µM | outcome [8] | Potency [12] | activity change, negative = inhibition ([10]; at 57.5 µM (top of the series)) 0.0036% | outcome [11]
5.11%: max response [10, 16]

COc1cc2c(cc1O)CC1c3c(cc(O)c(OC)c3-2)CCN1C (centres undefined)
inactive: Potency [12] | Potency [14] | Potency [15] | activity change, negative = inhibition ([10]; at 57.5 µM (top of the series)) 9.81%
38.2%: max response [10, 17]
active: Potency [13] 25.1 µM
24.1%: max response [10, 16]

O=C(Oc1ccccc1)N1CCC2(CCN(Cc3nccs3)CC2)CC1
active: Potency [12] 25.1 µM
inactive: outcome [3] | Potency [4] | outcome [6] | Potency [7] > 46 µM | outcome [8] | Potency [9] | Potency [13] | outcome [11]

NC(N)=N/N=C\c1c(Cl)cccc1Cl
22.6%: max response [10, 17]
12.3%: max response [10, 16]
inactive: activity change, negative = inhibition ([10]; at 57.5 µM (top of the series)) 6.25%

COc1ccc2cc1Oc1ccc(cc1)CC1c3cc(c(OC)cc3CCN1C)Oc1c(OC)c(OC)cc3c1C(C2)N(C)CC3 (centres undefined)
inactive: activity change, negative = inhibition ([10]; at 57.5 µM (top of the series)) 6.58%
6.79%: max response [10, 17]
-1.03%: max response [10, 16]

COc1ccc2cc1Oc1ccc(cc1)C[C@H]1c3cc(c(OC)cc3CCN1C)Oc1c(OC)c(OC)cc3c1[C@@H](C2)N(C)CC3
-10.6%: max response [10, 17]
inactive: activity change, negative = inhibition ([10]; at 25.7 µM (top of the series)) -4.24%
-9.67%: max response [10, 16]
